Assay [1] concerns the target High affinity nerve growth factor receptor (Homo sapiens) (UniProt P04629). The settings on record: at 1 µM.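 Also: each value is the mean percent inhibition of TRKA.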
Assay [2] has as its target BDNF/NT-3 growth factors receptor (Homo sapiens) (UniProt Q16620). The settings on record: at 0.1 µM.
For assay [3] the target is unchanged. The conditions noted are these: at 1 µM.
The target of assay [4] is NT-3 growth factor receptor (Homo sapiens) (UniProt Q16288). The settings on record: at 0.1 µM.
Assay [5] has the same target. The conditions noted are these: at 1 µM.
In assay [6] the target is T1, Tyrosine-protein kinase TXK (Homo sapiens) (UniProt P42681).
T1 sequence (whole entry): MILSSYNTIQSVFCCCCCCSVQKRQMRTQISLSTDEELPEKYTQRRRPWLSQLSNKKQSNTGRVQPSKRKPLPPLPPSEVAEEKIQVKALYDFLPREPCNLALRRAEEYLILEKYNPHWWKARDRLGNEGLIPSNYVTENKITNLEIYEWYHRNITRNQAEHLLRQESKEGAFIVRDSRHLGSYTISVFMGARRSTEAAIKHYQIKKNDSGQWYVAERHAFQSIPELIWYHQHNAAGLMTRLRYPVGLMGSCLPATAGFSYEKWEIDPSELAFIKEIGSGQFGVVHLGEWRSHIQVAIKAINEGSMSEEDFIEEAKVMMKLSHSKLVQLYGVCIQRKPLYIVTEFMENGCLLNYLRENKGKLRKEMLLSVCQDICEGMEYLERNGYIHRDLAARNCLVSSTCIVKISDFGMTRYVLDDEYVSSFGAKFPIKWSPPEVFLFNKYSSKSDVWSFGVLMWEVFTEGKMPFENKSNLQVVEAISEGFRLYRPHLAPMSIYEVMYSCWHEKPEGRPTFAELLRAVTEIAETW
The conditions noted are these: at 0.1 µM.

For assay [7], the target named is T1, Tyrosine-protein kinase TXK (Homo sapiens). The settings on record: at 1 µM.
Assay [8] has as its target Non-receptor tyrosine-protein kinase TYK2 (Homo sapiens) (UniProt P29597). The conditions noted are these: at 0.1 µM.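 Also: each value is a mean of the inhibition readings.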
The target in assay [9] is T2, Dual specificity protein kinase TTK (Homo sapiens) (UniProt P33981).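 Also: reported figures are mean TTK inhibition at 1 µM.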
T2 sequence (whole entry): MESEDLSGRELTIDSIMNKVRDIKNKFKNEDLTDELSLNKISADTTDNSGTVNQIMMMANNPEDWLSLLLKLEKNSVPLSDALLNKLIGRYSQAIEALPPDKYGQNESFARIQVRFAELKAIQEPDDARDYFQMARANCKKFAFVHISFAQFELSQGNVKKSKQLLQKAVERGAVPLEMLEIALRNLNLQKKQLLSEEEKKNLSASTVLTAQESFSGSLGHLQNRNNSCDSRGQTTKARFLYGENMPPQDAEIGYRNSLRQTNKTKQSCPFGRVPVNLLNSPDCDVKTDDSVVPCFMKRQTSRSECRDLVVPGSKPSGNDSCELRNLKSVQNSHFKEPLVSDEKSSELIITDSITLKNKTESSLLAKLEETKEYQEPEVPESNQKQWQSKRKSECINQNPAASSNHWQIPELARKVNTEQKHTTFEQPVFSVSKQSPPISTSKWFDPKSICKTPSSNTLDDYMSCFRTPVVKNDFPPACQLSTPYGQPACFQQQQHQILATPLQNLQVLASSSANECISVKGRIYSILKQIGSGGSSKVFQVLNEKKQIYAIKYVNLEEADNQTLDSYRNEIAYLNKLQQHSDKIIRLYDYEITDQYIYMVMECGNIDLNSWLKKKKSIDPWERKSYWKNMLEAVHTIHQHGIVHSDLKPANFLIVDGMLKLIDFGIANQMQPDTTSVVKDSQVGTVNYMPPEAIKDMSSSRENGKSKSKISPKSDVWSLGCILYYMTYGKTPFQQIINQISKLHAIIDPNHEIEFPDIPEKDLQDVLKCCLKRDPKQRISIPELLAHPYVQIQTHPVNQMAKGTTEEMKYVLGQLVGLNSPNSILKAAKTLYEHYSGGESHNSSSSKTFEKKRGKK
The settings on record: at 1 µM.

In assay [10] the target is T3, Aurora kinase A (Homo sapiens) (UniProt O14965).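 Also: each reported value is a mean percent inhibition of Aurora-A.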
T3 sequence (whole entry): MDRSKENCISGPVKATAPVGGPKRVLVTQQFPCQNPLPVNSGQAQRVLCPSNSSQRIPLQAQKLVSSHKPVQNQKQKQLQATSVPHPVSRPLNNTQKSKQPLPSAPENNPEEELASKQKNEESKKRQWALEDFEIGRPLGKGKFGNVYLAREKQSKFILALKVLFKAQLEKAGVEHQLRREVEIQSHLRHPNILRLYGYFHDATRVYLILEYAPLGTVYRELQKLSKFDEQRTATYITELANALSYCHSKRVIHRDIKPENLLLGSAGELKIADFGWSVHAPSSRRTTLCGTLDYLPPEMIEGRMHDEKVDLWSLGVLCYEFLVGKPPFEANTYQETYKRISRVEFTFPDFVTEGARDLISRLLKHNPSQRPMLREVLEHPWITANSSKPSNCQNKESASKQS
The settings on record: at 0.1 µM.

Chain of NT-3 growth factor receptor (Homo sapiens) (Q16288 32-839 limits assumed): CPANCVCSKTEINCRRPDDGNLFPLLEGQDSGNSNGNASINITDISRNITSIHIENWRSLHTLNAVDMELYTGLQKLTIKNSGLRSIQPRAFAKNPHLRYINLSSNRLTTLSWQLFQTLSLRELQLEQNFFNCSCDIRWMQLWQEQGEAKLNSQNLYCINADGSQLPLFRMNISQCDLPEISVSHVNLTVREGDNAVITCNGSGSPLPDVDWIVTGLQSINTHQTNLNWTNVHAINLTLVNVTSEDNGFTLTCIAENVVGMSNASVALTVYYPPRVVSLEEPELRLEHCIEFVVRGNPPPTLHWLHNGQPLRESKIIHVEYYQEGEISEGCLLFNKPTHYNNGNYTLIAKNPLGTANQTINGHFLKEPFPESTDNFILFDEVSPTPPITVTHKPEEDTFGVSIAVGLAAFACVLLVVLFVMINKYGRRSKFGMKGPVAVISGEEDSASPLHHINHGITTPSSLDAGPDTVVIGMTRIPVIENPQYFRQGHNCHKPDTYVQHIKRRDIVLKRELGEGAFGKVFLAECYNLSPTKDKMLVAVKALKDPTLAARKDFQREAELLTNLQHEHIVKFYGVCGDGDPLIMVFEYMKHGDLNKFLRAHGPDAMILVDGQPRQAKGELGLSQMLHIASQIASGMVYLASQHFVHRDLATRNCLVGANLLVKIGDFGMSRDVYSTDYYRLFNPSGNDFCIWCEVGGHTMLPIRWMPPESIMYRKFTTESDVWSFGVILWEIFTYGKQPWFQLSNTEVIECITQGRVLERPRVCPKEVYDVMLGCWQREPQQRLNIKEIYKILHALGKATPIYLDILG
Chain of High affinity nerve growth factor receptor (Homo sapiens) (P04629 33-796 limits assumed): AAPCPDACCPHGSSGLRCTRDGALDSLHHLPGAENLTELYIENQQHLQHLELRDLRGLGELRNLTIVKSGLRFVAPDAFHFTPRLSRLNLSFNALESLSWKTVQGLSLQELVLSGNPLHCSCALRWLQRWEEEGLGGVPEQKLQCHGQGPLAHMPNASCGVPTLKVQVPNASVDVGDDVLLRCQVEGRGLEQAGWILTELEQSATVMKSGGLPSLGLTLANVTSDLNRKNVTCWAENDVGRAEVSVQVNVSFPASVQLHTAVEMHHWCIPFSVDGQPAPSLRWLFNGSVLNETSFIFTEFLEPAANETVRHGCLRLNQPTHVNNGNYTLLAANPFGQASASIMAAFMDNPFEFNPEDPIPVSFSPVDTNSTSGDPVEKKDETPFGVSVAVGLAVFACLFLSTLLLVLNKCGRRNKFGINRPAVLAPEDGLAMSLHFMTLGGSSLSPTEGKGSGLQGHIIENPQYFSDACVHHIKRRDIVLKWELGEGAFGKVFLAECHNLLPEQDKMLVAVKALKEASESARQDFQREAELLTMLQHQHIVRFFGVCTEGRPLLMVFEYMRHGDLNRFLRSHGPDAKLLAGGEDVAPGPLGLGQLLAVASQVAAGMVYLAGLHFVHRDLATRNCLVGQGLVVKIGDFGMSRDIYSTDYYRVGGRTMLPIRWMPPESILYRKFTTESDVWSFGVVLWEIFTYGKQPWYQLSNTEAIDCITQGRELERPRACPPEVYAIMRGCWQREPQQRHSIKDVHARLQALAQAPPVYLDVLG
Chain of Non-receptor tyrosine-protein kinase TYK2 (Homo sapiens) (P29597 whole entry): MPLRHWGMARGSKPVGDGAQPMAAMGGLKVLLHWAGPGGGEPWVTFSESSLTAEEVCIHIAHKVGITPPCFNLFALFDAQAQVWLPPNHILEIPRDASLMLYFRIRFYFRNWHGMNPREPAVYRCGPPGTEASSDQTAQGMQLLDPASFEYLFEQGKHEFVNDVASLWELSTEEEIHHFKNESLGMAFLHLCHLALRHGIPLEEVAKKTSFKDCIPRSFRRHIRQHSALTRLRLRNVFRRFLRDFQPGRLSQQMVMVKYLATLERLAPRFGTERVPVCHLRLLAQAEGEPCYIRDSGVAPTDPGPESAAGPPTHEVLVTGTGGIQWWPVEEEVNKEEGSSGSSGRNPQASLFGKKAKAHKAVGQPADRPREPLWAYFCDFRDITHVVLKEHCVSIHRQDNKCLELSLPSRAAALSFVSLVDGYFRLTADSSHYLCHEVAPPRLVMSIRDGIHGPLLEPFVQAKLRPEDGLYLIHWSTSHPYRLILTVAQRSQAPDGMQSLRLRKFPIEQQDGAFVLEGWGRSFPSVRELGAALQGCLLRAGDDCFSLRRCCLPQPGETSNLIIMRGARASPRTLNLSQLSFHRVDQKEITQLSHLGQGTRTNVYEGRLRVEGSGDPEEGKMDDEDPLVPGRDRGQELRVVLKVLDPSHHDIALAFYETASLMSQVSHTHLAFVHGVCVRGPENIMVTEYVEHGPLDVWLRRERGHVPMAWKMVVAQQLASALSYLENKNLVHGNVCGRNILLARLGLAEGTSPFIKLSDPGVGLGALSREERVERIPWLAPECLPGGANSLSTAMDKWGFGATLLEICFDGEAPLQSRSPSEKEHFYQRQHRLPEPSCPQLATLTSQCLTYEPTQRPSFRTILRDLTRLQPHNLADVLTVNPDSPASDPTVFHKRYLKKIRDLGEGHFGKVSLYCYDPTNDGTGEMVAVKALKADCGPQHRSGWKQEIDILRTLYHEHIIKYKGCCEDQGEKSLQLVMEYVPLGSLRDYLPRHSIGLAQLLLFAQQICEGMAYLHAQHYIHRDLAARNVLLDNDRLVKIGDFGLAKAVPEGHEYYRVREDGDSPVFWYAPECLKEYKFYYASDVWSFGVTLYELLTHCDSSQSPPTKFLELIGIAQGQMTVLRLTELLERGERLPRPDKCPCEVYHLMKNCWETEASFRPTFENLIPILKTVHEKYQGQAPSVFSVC
Chain of BDNF/NT-3 growth factors receptor (Homo sapiens) (Q16620 32-822 limits assumed): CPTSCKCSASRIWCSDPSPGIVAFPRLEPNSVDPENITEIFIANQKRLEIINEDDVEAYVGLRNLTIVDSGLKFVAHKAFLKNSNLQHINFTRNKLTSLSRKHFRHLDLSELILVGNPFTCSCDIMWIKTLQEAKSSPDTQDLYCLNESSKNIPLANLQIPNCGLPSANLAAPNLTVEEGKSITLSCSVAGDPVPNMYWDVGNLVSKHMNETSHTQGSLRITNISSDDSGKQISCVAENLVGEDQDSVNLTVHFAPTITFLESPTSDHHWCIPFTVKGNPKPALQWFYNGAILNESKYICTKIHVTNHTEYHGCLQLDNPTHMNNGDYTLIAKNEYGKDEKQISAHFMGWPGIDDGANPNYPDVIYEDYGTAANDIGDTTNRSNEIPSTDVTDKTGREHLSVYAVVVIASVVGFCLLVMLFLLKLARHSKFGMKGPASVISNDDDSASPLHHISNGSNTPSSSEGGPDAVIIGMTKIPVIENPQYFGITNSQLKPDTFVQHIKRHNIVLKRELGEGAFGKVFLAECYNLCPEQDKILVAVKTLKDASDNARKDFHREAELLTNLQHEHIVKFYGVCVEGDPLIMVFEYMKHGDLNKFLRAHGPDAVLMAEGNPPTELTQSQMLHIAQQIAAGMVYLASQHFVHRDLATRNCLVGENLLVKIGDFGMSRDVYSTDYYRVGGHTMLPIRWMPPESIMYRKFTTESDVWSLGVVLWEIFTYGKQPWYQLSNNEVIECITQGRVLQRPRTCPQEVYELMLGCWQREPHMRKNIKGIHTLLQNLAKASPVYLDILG

For the compound `CCn1c(-c2nonc2N)nc2c(C#CC(C)(C)O)nc(OCCNC)cc21`, the inhibition (as a rule, the relative decrease from the control value, in per cent) in [1] is 6.23%; in assay [2] it was 3.15%; in [3], 3.59%; in assay [4], 1.5%; in assay [5], 2.5%; in [6], 3.81%. The inhibition in assay [7] is 2.46%; in [8], -0.47%; in [9], 9.85%; in assay [10], 1.75%.
For `FC(F)(F)c1ccc(-c2nn3ncccc3c2-c2ccnc(Nc3ccc4c(c3)OCCO4)n2)cc1`, the inhibition in [1] was found to be 0.14%; in assay [2] it was 1.21%; in assay [3], 3.15%; in assay [4], 1.88%; in assay [5] it was 4.32%; in assay [6], 6.36%. The inhibition in [7] is 4.7%; in assay [8], 3.04%; in assay [9], 2.98%; in [10], -2.66%.
Turning to `OCc1ccc(-c2nc(-c3ccccn3)c(-c3ccc4c(c3)OCO4)[nH]2)cc1`, the inhibition was determined as 3.45% in [1]; 3.16% in [2]; 1% in assay [3]; 4.37% in assay [4]; 3% in [5]; 6.42% in [6]. Moreover, the inhibition in assay [7] was 12.5%; in assay [8] it was -1.9%; in [9] it was 9.01%; in [10] it was 4.4%.
`COc1cccc(-n2ncc3c(N/N=C/c4ccc(C)cc4)ncnc32)c1`: the inhibition in assay [1] is 5.28%; in assay [2], 3.97%; in assay [3], 5.08%; in [4] it was 3.96%; in assay [5], 2.64%; in assay [6], 7.7%. Also, the inhibition in assay [7] is 7.5%; in assay [8] it was -1.37%; in [9] it was 19.1%; in [10], 3.98%.
In the case of `C[C@@H](Oc1cc(-n2cnc3ccc(OCC4CCN(C)CC4)cc32)sc1C(N)=O)c1ccccc1C(F)(F)F`, the inhibition in assay [1] was 0.72%; in [2], -0.51%; in assay [3] it was 1.01%; in assay [4], -0.61%; in assay [5], 0.64%; in assay [6] it was -1.27%. In addition, the inhibition in [7] was 1.35%; in assay [8], 2.67%; in assay [9], 1.44%; in [10], -0.53%.
For the compound `COC(=O)c1ccc2c(c1)C(=Cc1cc(Br)c(O)c(Br)c1)C(=O)N2`, the inhibition is 6.54% in assay [1]; 3.26% in assay [2]; 8.43% in assay [3]; 2.35% in [4]; 12.1% in assay [5]; 6.42% in assay [6]. Also, the inhibition in assay [7] turned out to be 12.3%; in [8] it was 5.83%; in assay [9] it was 25.2%; in assay [10], 30.8%.
With `NS(=O)(=O)c1ccc(-c2cc3ccncc3cc2OCc2ccccc2)cc1`, the inhibition in assay [1] was 0.22%; in assay [2], 2.7%; in assay [3], 2.46%; in assay [4], 2.49%; in assay [5], 5.04%; in [6], 1.58%. Besides, the inhibition was 1.28% in assay [7], -3.96% in assay [8], 9.25% in assay [9] and 2.34% in assay [10].
Consider `Nc1ccc(C#Cc2cncnc2Nc2ccc(OCc3cccc(F)c3)c(Cl)c2)cc1`, for which the inhibition in assay [1] is 0.62%; in assay [2] it was 1.89%; in assay [3] it was 1.57%; in assay [4] it was 2.2%; in assay [5] it was 1.81%; in [6], -1.58%. Moreover, the inhibition in assay [7] worked out at 2.93%; in assay [8], 0.67%; in assay [9] it was 6.25%; in assay [10], 2.18%.
`CN(C)c1cc2c(Nc3ccc4c(cnn4Cc4ccccc4)c3)ncnc2cn1`: the inhibition in assay [1] amounted to 1.97%; in [2] it was 1.16%; in assay [3], 0.6%; in assay [4], 2.13%; in assay [5], 1.66%; in assay [6] it was 3.19%. The inhibition in assay [7] was 4.31%; in assay [8], -2.71%; in assay [9], 6.41%; in [10], -1.73%.
Regarding `Oc1cccc(-c2nc(-c3ccccc3)[nH]c2-c2ccncc2)c1`, the inhibition was determined as 5.31% in [1]; 3.82% in assay [2]; 5.72% in assay [3]; 4.99% in assay [4]; 7.3% in assay [5]; 3.28% in assay [6]. Moreover, the inhibition in assay [7] is 13.8%; in assay [8], -1.97%; in assay [9], 12.4%; in assay [10], 2.96%.
In the case of `CN(C)C(=O)O[C@@H]1CN[C@@H](C#Cc2cc3ncnc(Nc4ccc(OCc5cccc(F)c5)c(Cl)c4)c3s2)C1`, the inhibition in assay [1] is -4.24%; in assay [2], -0.65%; in assay [3], -0.85%; in [4], 2.82%; in [5] it was 0.46%; in assay [6], 2.85%. Besides, the inhibition is 5.35% in assay [7], 1.84% in [8], 4.98% in assay [9] and 1.79% in assay [10].
With `ON=C1CCc2cc(-c3nc(C4CCNCC4)[nH]c3-c3ccncc3)ccc21`, the inhibition was -1.26% in [1]; -0.05% in assay [2]; -1.18% in assay [3]; -1.73% in assay [4]; -0.26% in assay [5]; 1.85% in assay [6]. In addition, the inhibition in [7] is 2.25%; in [8], -1.08%; in [9], 2.17%; in assay [10], -0.5%.
In the case of `O=C1Nc2ccccc2/C1=C/Nc1ccc2[nH]c(=O)[nH]c2c1`, the inhibition in [1] is 53.9%; in assay [2], 26.2%; in [3] it was 72.7%; in assay [4], 26.2%; in [5], 74.2%; in [6] it was 6.68%. Further, the inhibition in assay [7] was 7.08%; in [8], -6.64%; in [9], 38.8%; in assay [10], 6.9%.
For `COc1cccc(-n2ncc3c(N/N=C/c4ccc(S(C)(=O)=O)cc4)ncnc32)c1`, the inhibition was 5.3% in [1]; 6.69% in [2]; 19.3% in [3]; 6.62% in assay [4]; 22.3% in [5]; 0.02% in assay [6]. Further, the inhibition is 12.4% in [7], -0.06% in assay [8] and 6.42% in [10].
Consider `CN(C)CCCn1c(-c2nonc2N)nc2cnccc21`, for which the inhibition in assay [1] is 3.29%; in [2] it was -0.15%; in assay [3], 3.55%; in assay [4], -0.01%; in assay [5], 3.2%; in [6], 3.61%. Moreover, the inhibition was 4.3% in assay [7], -2.99% in assay [8], 0.63% in [9] and 3.15% in assay [10].
As to `[O-][S+]1CCN(Cc2ccc(-c3ccc4ncnc(Nc5ccc(OCc6ccccc6)c(Cl)c5)c4c3)o2)CC1`, the inhibition came to 3.75% in [1]; 1.6% in assay [2]; 2.14% in assay [3]; 0.66% in assay [4]; 0.36% in assay [5]; 0.16% in [6]. Besides, the inhibition in assay [7] was 2.65%; in assay [8], -1.17%; in assay [9], 8.12%; in assay [10], 1.75%.
`COc1cccc(-n2nc(C)c3c(N/N=C(\C)c4ccncc4)ncnc32)c1`: the inhibition in [1] is 2.57%; in assay [2] it was -1.2%; in assay [3] it was 0.69%; in assay [4], -2.28%; in assay [5], -0.38%; in assay [6], 3.18%. For the same compound, the inhibition in assay [7] is 2.67%; in assay [8] it was 0.67%; in assay [9], 2.24%; in assay [10] it was 1.27%.

Values taken from ChEMBL document CHEMBL1961873, “Compounds: GSK PKIS; Assays: Nanosyn kinase panel” (2012).
